Test results: PubChem BioAssay (NCATS)
Calls of active or inactive are those of the source. Unless noted, the call rests on the fitted dose curve; in most records, active means well fitted curve in the direction sought with a large enough effect; inconclusive means small, poorly fitted or top-dose-only effect, or another doubt; inactive means no such curve, though single readings can be large; an effect the other way counts as inactive or inconclusive.

Key:
[1] = target: Estrogen receptor (Homo sapiens) (UniProt P03372); experiment: qHTS assay for small molecule antagonists of estrogen receptor alpha signaling (AID 588513; active means well fitted curve in the direction sought with a large enough effect in the signal ratio, with a control signal flat, not every such curve was filed as active; inconclusive means small, poorly fitted or top-dose-only effect, or effect the other way, or a change in a side signal; inactive means no such curve, though single readings can be large or run the other way; the % refers to the signal ratio; further: potency means the concentration at half of the fitted maximal effect)
Chain of Estrogen receptor (Homo sapiens) (P03372 whole entry, looked up): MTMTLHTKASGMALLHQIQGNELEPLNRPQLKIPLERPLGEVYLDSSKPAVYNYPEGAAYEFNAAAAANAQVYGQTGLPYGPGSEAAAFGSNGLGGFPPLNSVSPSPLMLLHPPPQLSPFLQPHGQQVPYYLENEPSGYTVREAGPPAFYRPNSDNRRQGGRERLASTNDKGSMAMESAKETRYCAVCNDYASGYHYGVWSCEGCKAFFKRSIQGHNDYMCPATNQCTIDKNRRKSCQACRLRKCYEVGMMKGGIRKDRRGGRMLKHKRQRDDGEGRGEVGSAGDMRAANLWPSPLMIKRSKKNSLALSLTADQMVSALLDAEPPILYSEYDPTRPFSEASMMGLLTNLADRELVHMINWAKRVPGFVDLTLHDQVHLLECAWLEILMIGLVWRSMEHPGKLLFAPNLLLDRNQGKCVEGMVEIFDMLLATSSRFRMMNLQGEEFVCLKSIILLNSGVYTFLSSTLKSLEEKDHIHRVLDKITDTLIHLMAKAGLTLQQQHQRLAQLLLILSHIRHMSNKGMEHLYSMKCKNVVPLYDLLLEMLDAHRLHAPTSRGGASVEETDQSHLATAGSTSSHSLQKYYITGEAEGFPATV
Method in brief: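 ER-alpha-UAS-bla GripTite HEK 293 cells in medium with 2% charcoal/dextran-treated FBS were preincubated 4 h at 37 C, dosed with compound (1:2 titration), stimulated with 0.5nM 17-beta-estradiol for 18 h, then read by CCF4 beta-lactamase fluorescence.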

[2] = target: Vitamin D3 receptor (Homo sapiens) (UniProt P11473); experiment: qHTS assay for small molecule antagonists of vitamin D receptor signaling (AID 588541; calls by dose curve; further: potency means the concentration at half of the fitted maximal effect)
Chain of Vitamin D3 receptor (Homo sapiens) (P11473 whole entry, looked up): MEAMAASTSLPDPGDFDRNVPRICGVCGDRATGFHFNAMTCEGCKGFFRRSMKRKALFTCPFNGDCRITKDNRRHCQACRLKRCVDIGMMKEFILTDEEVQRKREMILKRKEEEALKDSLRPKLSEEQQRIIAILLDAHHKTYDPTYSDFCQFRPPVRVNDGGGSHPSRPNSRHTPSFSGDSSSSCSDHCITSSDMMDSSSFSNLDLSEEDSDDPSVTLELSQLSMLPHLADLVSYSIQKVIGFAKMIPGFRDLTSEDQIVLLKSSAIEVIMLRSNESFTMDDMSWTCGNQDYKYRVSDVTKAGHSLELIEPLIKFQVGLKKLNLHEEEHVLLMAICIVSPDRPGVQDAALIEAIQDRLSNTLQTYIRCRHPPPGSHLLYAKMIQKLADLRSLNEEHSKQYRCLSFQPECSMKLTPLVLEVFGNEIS
Method in brief: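 VDR-UAS-bla HEK293T cells in 2% charcoal-stripped FBS were stimulated with 1-alpha,25-dihydroxyvitamin D3 (3 nM final) plus compound for 16 h at 37 C. The beta-lactamase CCF4 readout was normalized to 50 nM agonist and DMSO, and Hill fits gave IC50.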

[3] = target: Voltage-gated inwardly rectifying potassium channel KCNH2 (Homo sapiens) (UniProt Q12809); experiment: qHTS Assay for Small Molecule Inhibitors of the Human hERG Channel Activity (AID 588834);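 further: top concentration of the series differs between compounds; on the % scale 0 is the no-effect control and ±100 the full control effect; lower thallium flux fluorescence means stronger hERG block; nearly all actives have a fitted effect of over 50% in size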
Chain of Voltage-gated inwardly rectifying potassium channel KCNH2 (Homo sapiens) (Q12809 whole entry, looked up): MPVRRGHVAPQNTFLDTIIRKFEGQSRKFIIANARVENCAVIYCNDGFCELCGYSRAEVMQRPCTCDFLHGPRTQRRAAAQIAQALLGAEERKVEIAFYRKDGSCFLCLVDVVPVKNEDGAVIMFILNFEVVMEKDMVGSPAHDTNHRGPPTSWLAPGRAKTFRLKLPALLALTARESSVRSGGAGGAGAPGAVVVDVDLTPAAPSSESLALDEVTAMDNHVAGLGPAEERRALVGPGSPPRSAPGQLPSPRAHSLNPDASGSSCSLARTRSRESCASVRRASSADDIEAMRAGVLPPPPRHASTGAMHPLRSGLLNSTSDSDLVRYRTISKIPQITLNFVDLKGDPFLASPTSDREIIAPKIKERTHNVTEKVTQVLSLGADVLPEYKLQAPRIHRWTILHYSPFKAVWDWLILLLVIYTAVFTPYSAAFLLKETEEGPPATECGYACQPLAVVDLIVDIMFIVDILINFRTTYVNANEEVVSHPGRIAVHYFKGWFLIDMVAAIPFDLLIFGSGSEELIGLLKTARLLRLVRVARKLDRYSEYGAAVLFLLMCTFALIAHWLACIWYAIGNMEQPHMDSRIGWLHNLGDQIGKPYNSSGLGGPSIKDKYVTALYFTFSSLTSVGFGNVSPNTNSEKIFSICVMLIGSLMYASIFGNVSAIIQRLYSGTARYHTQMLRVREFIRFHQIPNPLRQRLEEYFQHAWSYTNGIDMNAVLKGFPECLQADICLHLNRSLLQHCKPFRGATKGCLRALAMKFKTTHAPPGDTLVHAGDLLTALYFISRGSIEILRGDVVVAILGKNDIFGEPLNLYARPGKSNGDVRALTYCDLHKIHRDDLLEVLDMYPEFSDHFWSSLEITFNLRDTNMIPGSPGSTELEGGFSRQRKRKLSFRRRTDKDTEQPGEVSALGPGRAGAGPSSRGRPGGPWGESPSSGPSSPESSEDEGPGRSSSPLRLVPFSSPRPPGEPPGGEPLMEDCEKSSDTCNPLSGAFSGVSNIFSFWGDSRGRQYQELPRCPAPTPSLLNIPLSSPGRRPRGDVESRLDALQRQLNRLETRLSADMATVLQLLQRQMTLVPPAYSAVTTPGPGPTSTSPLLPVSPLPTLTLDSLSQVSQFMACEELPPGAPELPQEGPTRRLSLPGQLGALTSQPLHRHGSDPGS
Method in brief: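 In hERG-transduced U2OS cells, dye-loaded for 1 hr at room temperature in dark, test compounds incubated 10 min at 37 °C before thallium stimulation. AC50 values derived by Hill modelling of concentration-response.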

[4] = qHTS assay for small molecule disruptors of the mitochondrial membrane potential - 1 hr assay (AID 651754; calls by dose curve; further: potency means the concentration at half of the fitted maximal effect; nearly all actives have a fitted effect of over 35% in size)
Method in brief: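 Loss of mitochondrial potential shifts the cationic dye from red mitochondrial aggregates to green cytoplasmic monomers. Cells (HepG2) are treated with compound for 1 hr before a 30 min dye incubation at 37C.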

[5] = qHTS assay for small molecule disruptors of the mitochondrial membrane potential - 5 hr assay (AID 651755; calls by dose curve; further: potency means the concentration at half of the fitted maximal effect; nearly all actives have a fitted effect of over 40% in size); settings: JC-1-type ratio dye
Method in brief: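 Read-out: ratiometric Mito-MPS fluorescence, green monomer (ex 490/em 535) vs red mitochondrial aggregate (ex 540/em 590). HepG2 cells treated 5 hr at 37C before 30 min dye loading.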

[6] = qHTS assay for environmental chemicals that activate the Aryl hydrocarbon Receptor (AhR) signaling pathway (AID 651777); settings: 1A2-DRE human hepatoma cells, luciferase, 24 h; stronger effect = higher value; further: % of control where 0% means no effect; nearly all actives have a fitted effect of over 15% in size
Method in brief: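 Concentration–response screening used 1,200 1A2-DRE cells per well, 24 hr compound exposure (37 C, 5% CO2), and One-Glo luminescence as the AhR-driven CYP1A2 reporter signal.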

[7] = target: Peroxisome proliferator-activated receptor alpha (Homo sapiens) (UniProt Q07869); experiment: qHTS assay for small molecule agonists of the peroxisome proliferator-activated receptor alpha (PPARalpha) signaling pathway (AID 651778); settings: PathHunter PPARalpha complementation, chemiluminescence, 6 h; stronger effect = higher value; further: % of control where 0% means no effect
Chain of Peroxisome proliferator-activated receptor alpha (Homo sapiens) (Q07869 whole entry, looked up, the tested form may be a part): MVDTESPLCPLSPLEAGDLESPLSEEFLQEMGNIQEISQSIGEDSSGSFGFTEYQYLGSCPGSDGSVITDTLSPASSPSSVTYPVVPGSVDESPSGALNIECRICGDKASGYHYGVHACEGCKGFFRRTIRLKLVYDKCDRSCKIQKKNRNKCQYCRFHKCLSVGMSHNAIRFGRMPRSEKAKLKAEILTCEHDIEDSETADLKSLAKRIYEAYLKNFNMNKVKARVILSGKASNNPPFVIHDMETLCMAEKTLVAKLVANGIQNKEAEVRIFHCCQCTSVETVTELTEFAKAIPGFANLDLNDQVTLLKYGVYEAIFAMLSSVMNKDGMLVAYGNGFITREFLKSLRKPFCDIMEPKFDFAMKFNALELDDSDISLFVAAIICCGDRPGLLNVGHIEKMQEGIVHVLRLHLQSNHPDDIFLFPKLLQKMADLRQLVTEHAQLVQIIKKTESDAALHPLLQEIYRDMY
Method in brief: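 Enzyme-fragment complementation assay in which ligand-bound PPARalpha translocates and forms an active enzyme that generates chemiluminescence. Cells were plated overnight, exposed to compound for 6 hr at 37 C, and then given detection reagent for 60 min at room temperature.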

[8] = target: Nuclear receptor ROR-gamma (Homo sapiens) (UniProt P51449); experiment: qHTS assay for small molecule antagonists of the retinoid-related orphan receptor gamma (ROR-gamma) signaling pathway (AID 651802); settings: ROR-gamma antagonist cell reporter assay; further: potency means the concentration at half of the fitted maximal effect; nearly all actives have a fitted effect of over 60% in size
Chain of Nuclear receptor ROR-gamma (Homo sapiens) (P51449 whole entry, looked up): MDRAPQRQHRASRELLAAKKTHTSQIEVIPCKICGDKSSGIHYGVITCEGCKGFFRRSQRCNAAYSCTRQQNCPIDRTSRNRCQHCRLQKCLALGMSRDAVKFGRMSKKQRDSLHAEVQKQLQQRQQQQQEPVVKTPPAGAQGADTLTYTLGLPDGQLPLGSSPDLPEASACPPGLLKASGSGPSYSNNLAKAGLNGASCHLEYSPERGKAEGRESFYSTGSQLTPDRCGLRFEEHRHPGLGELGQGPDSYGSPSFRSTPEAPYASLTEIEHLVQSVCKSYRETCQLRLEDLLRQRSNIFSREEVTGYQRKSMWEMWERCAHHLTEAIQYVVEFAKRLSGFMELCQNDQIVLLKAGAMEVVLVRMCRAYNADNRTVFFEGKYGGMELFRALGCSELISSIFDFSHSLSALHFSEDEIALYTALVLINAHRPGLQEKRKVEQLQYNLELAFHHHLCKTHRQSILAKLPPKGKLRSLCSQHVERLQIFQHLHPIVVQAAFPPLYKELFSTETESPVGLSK
Method in brief: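 Steps: cells dispensed; compound or DMSO transferred by pin tool; doxycycline added to induce the ROR response element-driven luciferase; plates held 16hr at 37C; ONE-Glo added and luminescence measured.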

[9] = qHTS assay for small molecule antagonists of the retinoid-related orphan receptor gamma (ROR-gamma) signaling pathway - cell viability counter screen (AID 720652; active means well fitted curve in the direction sought with a large enough effect in the repeat runs; inconclusive means weak or mixed curves; inactive means no such curve, though single readings can be large; an effect the other way counts as inactive or inconclusive;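 further: potency means the concentration at half of the fitted maximal effect; compound exposure lasted 16 hr before ATP read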); settings: RORgamma reporter cell line viability counter screen
Method in brief: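 Steps: seed CHO cells bearing TET-inducible ROR and ROR response element-luciferase; rest 5 hr at 37 C; add compound, then doxycycline; incubate 16 hr; add CellTiter-Glo and read luminescence as ATP-based viability.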

[10] = qHTS assay for small molecule agonists of the antioxidant response element (ARE) signaling pathway measured by Nrf2-dependant transcriptional activity - cell viability counter screen (AID 720653; active means well fitted curve in the direction sought with a large enough effect in the repeat runs; inconclusive means weak or mixed curves; inactive means no such curve, though single readings can be large; an effect the other way counts as inactive or inconclusive; further: potency means the concentration at half of the fitted maximal effect); settings: ARE-bla HepG2 viability, CellTiter-Glo ATP luminescence, 16 h; max response: stronger effect = lower value
Method in brief: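 ARE-bla HepG2 cells treated with compounds for 16 h at 37C; this counter screen measures viability as intracellular ATP by CellTiter-Glo luminescence after 30 min at room temperature.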

[11] = qHTS assay for cell viability of HEK293 cells (AID 743288); settings: ATP luminescence (CellTiter-Glo), 18 h; max response: stronger effect = lower value; further: potency means the concentration at half of the fitted maximal effect; nearly all actives have a fitted effect of over 50% in size
Method in brief: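 After 18 h compound exposure at 37 C, parental HEK293 cells (2,000/well) are lysed with CellTiter-Glo and luminescence is read following 30 min at room temperature.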

[12] = qHTS assay for cell viability of the p53RE-bla HCT-116 cell line (AID 743292); further: potency means the concentration at half of the fitted maximal effect; nearly all actives have a fitted effect of over 55% in size
Method in brief: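 Compound-exposed HCT-116 (p53RE-bla) cells, 4,000 per well, were kept 16 h at 37 C following a 5 h preincubation. Cell number was estimated from total ATP by CellTiter-Glo luminescence read after 30 min at room temperature.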

Furin (Homo sapiens) = Furin (Homo sapiens) (UniProt P09958); experiment: Furin counterscreen qHTS for Zika virus inhibitors (AID 1347149);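 further: purified recombinant full-length human furin enzyme at 5 nM; fluorescence gain from furin cutting a BOC-RVRR-AMC peptide substrate over 15 min; top concentration of the series differs between compounds; plate controls were no-inhibitor control for no effect and no-enzyme control for full effect; nearly all actives have a fitted effect of over 70% in size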
Chain of Furin (Homo sapiens) (P09958 whole entry, looked up): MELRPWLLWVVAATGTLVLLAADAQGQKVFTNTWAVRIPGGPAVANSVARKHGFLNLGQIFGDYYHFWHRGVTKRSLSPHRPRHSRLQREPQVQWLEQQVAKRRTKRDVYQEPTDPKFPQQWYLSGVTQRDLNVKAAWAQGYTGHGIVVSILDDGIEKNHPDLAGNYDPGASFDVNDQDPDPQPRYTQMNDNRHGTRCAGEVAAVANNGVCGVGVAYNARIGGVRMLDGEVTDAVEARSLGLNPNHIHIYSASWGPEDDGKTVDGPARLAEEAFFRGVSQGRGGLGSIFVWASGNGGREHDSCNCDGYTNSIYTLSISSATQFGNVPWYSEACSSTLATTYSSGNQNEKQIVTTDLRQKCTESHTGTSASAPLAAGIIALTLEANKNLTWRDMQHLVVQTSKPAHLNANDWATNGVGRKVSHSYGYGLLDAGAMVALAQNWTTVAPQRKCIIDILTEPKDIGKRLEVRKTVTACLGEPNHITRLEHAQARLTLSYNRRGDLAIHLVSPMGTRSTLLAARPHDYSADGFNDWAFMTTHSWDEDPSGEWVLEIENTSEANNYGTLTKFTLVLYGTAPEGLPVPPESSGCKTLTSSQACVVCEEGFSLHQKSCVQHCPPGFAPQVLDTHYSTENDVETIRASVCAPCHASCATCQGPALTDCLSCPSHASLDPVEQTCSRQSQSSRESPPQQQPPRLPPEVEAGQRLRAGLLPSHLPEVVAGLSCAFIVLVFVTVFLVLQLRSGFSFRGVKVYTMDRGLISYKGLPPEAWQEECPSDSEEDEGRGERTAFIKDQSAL
Method in brief: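 Counterscreen measures cleavage of 2 microM BOC-RVRR-AMC, below its ~15 microM Km, by 5 nM full-length human furin at pH 7.0 after a 15-min compound preincubation. Inhibition derives from the 15-min fluorescence increase at 37C.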

[13] = ZIKV-mCherry secondary qHTS for Zika virus inhibitors (AID 1347158); further: top concentration of the series differs between compounds
Method in brief: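 Compounds were tested in Vero monkey kidney cells infected with recombinant mCherry-expressing Zika virus at MOI 1 for 48-72 h at 37 °C. Fixed cells were nuclear-stained and imaged, and infection rate was taken as the fraction of mCherry-positive cells.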

[14] = system: Zika virus NS2B-NS3 protease (linked); experiment: 384 well plate NINDS AMC confirmatory qHTS for Zika virus inhibitors (AID 1347163); further: potency means the concentration at half of the fitted maximal effect; nearly all actives have a fitted effect of over 50% in size
Method in brief: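 Fluorescence at 355/460 nm was read after 25 minutes of cleavage of 30 microM Ac-VKTGKR-AMC at room temperature, in the dark. Before substrate addition, compounds (up to 1 mM final) sat ~15 minutes with 5, 30 or 60 nM linked protease. Signals were normalized to no-enzyme and no-inhibitor wells.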

[15] = system: Zika virus NS2B-NS3 protease (linked construct); experiment: 384 well plate NINDS Rhodamine confirmatory qHTS for Zika virus inhibitors (AID 1347164);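 further: fluorescence from protease cleavage of Ac-LKRR-rhodamine 110 substrate; potency means the concentration at half of the fitted maximal effect; nearly all actives have a fitted effect of over 65% in size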
Method in brief: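 Linked protease at a final 5 nM, 30 nM or 60 nM was preincubated ~15 min with compounds, then given 10 microM Ac-LKRR-Rhodamine 110. Fluorescence (ex 485/em 538 nm) after 25 min in the dark at room temperature.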

[16] = Vero cells viability qHTS for Zika virus inhibitors (AID 1347167); further: on the % scale 0 is the no-effect control and ±100 the full control effect
Method in brief: (§1)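 qHTS titration; 24-48 h compound exposure, 37 degrees C/5% CO2; DMEM, 4% FBS; CellTiter Glo ATP luminescence.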

[17] = HepG2 cells viability qHTS for Zika virus inhibitors (AID 1347168); further: potency means the concentration at half of the fitted maximal effect
Method in brief: as §1

[18] = Tertiary RLuc qRT-PCR qHTS assay for Zika virus inhibitors (AID 1347169); further: potency means the concentration at half of the fitted maximal effect; nearly all actives have a fitted effect of over 55% in size
Method in brief: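 Vero cells (1,000 per well) plated overnight at 37 degrees C, treated with compound in DMSO, then infected with recombinant ZIKV-RLuc (Cambodian) at MOI 1-2 for 48-72 hrs. Live-cell Renilla luciferase substrate added; luminescence read after 1-1.5 hrs.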

[19] = qHTS assay for small molecule activators of the human pregnane X receptor (PXR) signaling pathway (AID 720659; call rule not given here; further: 0% is about no effect)

O=C1c2c(O)ccc([N+](=O)[O-])c2C(=O)c2c([N+](=O)[O-])ccc(O)c21
inactive: Potency [3] | activation [6] 5.47% | max response [7] -6.07% | Potency (Furin (Homo sapiens)) | Potency [13] | Potency [16] | outcome [19]
active: Potency [1] 14.1 µM [inconclusive] | Potency [2] 22.4 µM | Potency [4] 5.31 µM | Potency [5] 3.76 µM | Potency [8] 16.8 µM | Potency [9] 33.5 µM | Potency [10] 20 µM | Potency [11] 39.8 µM | Potency [12] 39.8 µM | Potency [14] 100 µM | Potency [15] 70.8 µM | Potency [17] 42.6 µM | Potency [18] 13.5 µM
